# Only some compounds are listed: those with a hit (about 3.9% of all), similar ones and a draw of the others.
# D1 potentiator: Potentiators of Human D1 Dopamine Receptor: qHTS; D(1A) dopamine receptor (Homo sapiens), P21728; HEK293 TREx D1 cells, calcium flux, dopamine EC20 potentiation; potentiation, % at 10 µM; 360,000 tested, 0.036% active; in the data active = potentiation above about 30%; note: 0% is about no effect
# Eya2 inh: qHTS Assay for Inhibitors of the Phosphatase Activity of Eya2 | recombinant Eya2, OMFP fluorescence dephosphorylation (OMFP is methylfluorescein phosphate) | Potency, µM (highest dose often 76.9 µM), inactives show at the top dose activity, negative = inhibition, actives largely listed as inhibitors | 330,000 tested, 0.006% active | AID 488837, 2010; note: potency is the fitted concentration of half-maximal effect; % is set by controls: 0 for no effect and ±100 for the full control effect
#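 Eya2 protein (added as 0.2 uM solution) was preincubated with compound for 10 min at ambient temperature in 50 mM HEPES pH 7.5, 50 mM NaCl, 5 uM MgCl2, 0.05% BSA, 1 mM DTT. OMFP (added at 50 uM) then reacted 10 min; fluorescence read at 485/525 nm.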
# D1 agonist: Allosteric Agonists of the Human D1 Dopamine Receptor: qHTS. D(1A) dopamine receptor (Homo sapiens), P21728. HEK293 T-REx D1 cells, calcium flux, agonist mode. activation, % at 2 µM. 360,000 tested, 1% active; in the data active = activation above about 30%; note: 0% is about no effect
#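 Tetracycline-induced HEK293 TREx D1 cells, force-coupled to calcium signalling, were dye-loaded with a no-wash calcium kit. Compound was pin-added after a 10 s baseline. Fluorescence was read kinetically at 1 cycle/s for 180 s, with calcium rises flagged as agonism.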
# D1 antagonist: Antagonist of Human D 1 Dopamine Receptor: qHTS | D(1A) dopamine receptor (Homo sapiens), P21728 | HEK293 TREx D1 cells, calcium flux, dopamine EC80; hits give low values | activity change, negative = inhibition, % at 10 µM | 360,000 tested, 3.2% active | AID 504652, 2011; in the data active = activity change below about -30%; note: % is set by controls: 0 for no effect and ±100 for the full control effect
#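 Antagonism measured as reduced calcium response to an EC80 dopamine addition following 180 s compound pre-read; cells were inducible HEK293 Trex D1 plated overnight at 30 C, read kinetically at 1 cycle/sec.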
# GALK inhibitor: qHTS Assay for Inhibitors of Human Galactokinase (GALK) | Purified GALK, Kinase-Glo residual ATP luminescence | Potency, µM (highest dose often 57.5 µM), for the others: top-dose activity change, negative = inhibition, most hits filed as inhibitors | 270,000 tested, 0.007% active | P51570; note: potency is the fitted concentration of half-maximal effect; % is set by controls: 0 for no effect and ±100 for the full control effect
#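 The enzyme phosphorylates galactose (100 uM) using ATP (35 uM); inhibition is detected as higher residual ATP, quantified by bioluminescence after 1 h reaction at room temperature, pH 8.0.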
# USP2a block: qHTS Assay for Inhibitors of Ubiquitin-specific Protease USP2a Using CHOP2 as the Reporter | Potency, µM (series often up to 38.3 µM), for the others: at the top dose activity change, negative = inhibition, hits mostly inhibitors | Ubiquitin carboxyl-terminal hydrolase 2 (Homo sapiens), O75604 | 330,000 tested, 0.01% active | AID 463254, 2010 | USP2 core, Ub-CHOP2 coupled fluorogenic reporter, 485/531;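 note: potency is the fitted concentration of half-maximal effect; plate controls were DMSO wells for no effect and full inhibition by NEM control for full effect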
# Target sequence (O75604 whole entry, looked up): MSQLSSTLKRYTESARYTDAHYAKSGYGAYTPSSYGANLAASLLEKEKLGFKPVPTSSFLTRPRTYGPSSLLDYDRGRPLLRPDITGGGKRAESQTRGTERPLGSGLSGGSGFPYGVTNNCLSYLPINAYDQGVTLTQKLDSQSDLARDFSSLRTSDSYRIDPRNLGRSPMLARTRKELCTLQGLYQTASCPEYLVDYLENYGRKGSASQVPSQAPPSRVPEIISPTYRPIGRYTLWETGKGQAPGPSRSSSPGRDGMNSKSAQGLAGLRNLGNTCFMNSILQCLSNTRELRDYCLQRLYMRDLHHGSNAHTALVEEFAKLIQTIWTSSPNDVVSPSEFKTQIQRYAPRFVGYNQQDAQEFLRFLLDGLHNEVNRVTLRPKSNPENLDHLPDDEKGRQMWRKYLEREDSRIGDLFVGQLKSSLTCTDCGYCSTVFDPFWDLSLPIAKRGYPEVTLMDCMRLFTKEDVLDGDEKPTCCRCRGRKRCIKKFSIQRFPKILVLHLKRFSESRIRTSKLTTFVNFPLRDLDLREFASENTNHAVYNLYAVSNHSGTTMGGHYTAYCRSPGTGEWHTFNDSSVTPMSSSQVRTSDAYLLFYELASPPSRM
#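 USP2 core (10nM final) preincubated 30min RT with compound in 20mM Tris-HCl pH 8.0, 2mM CaCl2, 2mM beta-mercaptoethanol, 0.05% CHAPS; 25nM Ub-CHOP2 plus 25nM reporter substrate added, fluorescence (Ex485/Em531) read after 60min.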
# * marks the source's active call; other numbers are inactive results; ? = inconclusive; . = no result shown. Unless noted, calls come from the whole dose curve; as a rule, active = well fitted inhibition curve with a large enough effect; inconclusive = small, poorly fitted or top-dose-only effect, or effect the other way; inactive = flat fitted curve, though single readings scatter.
SMILES,D1 potentiator,Eya2 inh,D1 agonist,D1 antagonist,GALK inhibitor,USP2a block
Cc1ccc(-n2ncc3c(N4CCN(Cc5ccccc5)CC4)ncnc32)cc1C,-1.8,.,-4.0,11.2,.,.
COc1ccc(-n2c(=O)c3ccccc3n(Cc3cccc(C)c3)c2=O)cc1,0.7,.,2.8,-1.3,.,.
COc1ccc(NC(=O)Nc2cc(C)ccc2OC)cc1,-6.5,-15.0%,1.0,-32.1*,-0.1%,-0.8%
CCOc1ccccc1NC(=O)C1CCCN1S(=O)(=O)c1ccc2nc(-c3ccccc3)[nH]c2c1 (configuration not stated),1.8,.,2.0,12.6,.,.
COc1ccc(NC(=O)Cn2c(NCC(C)O)nc3ccccc32)cc1Cl (configuration not stated),-9.7,1.4%,0.5,-70.4*,4.8%,3.1%
COc1ccc(NC(=O)CCC(=O)OCc2ccc(C(=O)Oc3ccc(Cl)cc3)cc2)cc1,-6.3,-13.6%,3.4,-31.3*,-0.9%,2.5%
CCCCCCOC(=O)c1ccc(NC(=O)c2cc(OC)c(OC)c(OC)c2Br)cc1,1.1,-5.7%,46.0*,.,-2.7%,-7.6%
COc1ccc(N2CCN(C(=O)CCCNC(=O)Cn3cnc4sc(C)c(C)c4c3=O)CC2)cc1,6.5,11.3%,1.4,-41.6*,-2.1%,1.6%
CCCc1nn2c(=O)cc(COC(=O)c3cccs3)nc2s1,-5.0,.,6.7,5.5,.,.
CCOCCCNC(=O)c1cc(Sc2cccc(Cl)c2)nc2ccccc12,-3.0,.,6.7,-59.7*,.,.
O=C(Cn1c(-c2cccs2)cc2cc(F)ccc21)NCCCN1CCN(c2ccc(F)cc2)CC1,-0.1,.,-1.7,-35.4*,.,.
CC(OC(=O)Cc1c[nH]c2ccccc12)C(=O)NC1CCCCC1C (configuration not stated),-3.7,-1.7%,3.5,-31.4*,.,-4.0%
N#CC1=C(N)SC(N)=C(C#N)C1CCC1CCCCC1,-7.6,-26.9%,42.7*,-26.7,-3.3%,1.4%
COc1ccc(-n2ccnc(NCc3cccs3)c2=O)cc1OC,-4.0,.,0.8,-8.0,.,.
CN1CCN(c2ccc(S(=O)(=O)N3CCCCC3)cc2NC(=O)CCc2ccccc2)CC1,.,13.8%,33.0*,0.7,.,0.1%
COc1ccccc1N1C(=O)C2C(C(=O)c3ccccc3)=NN(c3ccc(Br)cc3)C2C1=O (configuration not stated),-2.2,-24.0%,35.2*,4.8,.,28.2%
CCC(O)C1CCN(Cc2cn(Cc3ccccc3)nc2-c2cc3ccccc3o2)CC1 (configuration not stated),-4.4,-2.8%,63.8*,-15.4,-0.3%,0.4%
Nc1c(C(=O)NC2CC2)sc2nc3c(c(-c4ccco4)c12)CC/C3=C/c1ccco1,3.8,-2.6%,8.1,12.5,2.5%,22.4µM*
COc1cc(C(=O)Nc2ccccc2OCc2cc(=O)n3c(C)csc3n2)cc(OC)c1OC,-1.1,.,-0.3,-18.4,.,.
COc1ccc(NC(=O)COc2ccccc2)cc1NC(=O)c1ccco1,-5.5,-1.5%,1.0,-36.7*,2.1%,2.8%
COc1ccc(C)cc1-n1nnnc1SCC(=O)Nc1cc(C)on1,6.8,1.1%,3.0,-51.1*,0.6%,-1.2%
CN(C)CCCNc1nc2sc3c(c2c(=O)n1CCc1ccccc1)CCCCC3,-3.0,11.2%,58.5*,-24.0,-0.3%,0.4%
COCCNCc1ccccc1,-4.2,9.9%,5.9,-10.4,0.4%,2.1%
CCOC(=O)C1(Cc2ccc(Cl)cc2)CCN(C(C)Cc2ccc(O)c(OC)c2)CC1 (configuration not stated),-7.7,-1.5%,28.3,-37.4*,-2.6%,-1.5%
CCN(CC)C(=O)CC(c1cc(OC)c(OC)c(OC)c1)c1c(OC)cc(OC)c2ccc(=O)oc12 (configuration not stated),0.7,-6.4%,2.8,-7.5,-2.1%,11.5%
SMILES,D1 potentiator,Eya2 inh,D1 agonist,D1 antagonist,GALK inhibitor,USP2a block
CCCCCCCC(=O)NNC(=O)Cc1ccccc1,-0.8,2.8%,1.8,-54.1*,3.7%,-1.5%
Cc1cc(C)n2ncc(C(=O)NCCc3ccccc3)c2n1,3.8,.,-0.1,-32.9*,-1.1%,.
COc1cc(OC)cc(C(=O)Nc2ccccc2N2CCOCC2)c1,-1.0,1.1%,7.1,-15.8,3.3%,0.2%
O=S(=O)(c1ccc(F)cc1F)N1CCCN(c2ccc(C(F)(F)F)cn2)CC1,-2.5,18.6%,3.4,1.1,-0.4%,-2.7%
O=C(O)/C=C/C(=O)Nc1ccc(Oc2ccc(NC(=O)/C=C/C(=O)O)cc2)cc1,-4.3,8.5%,0.6,2.2,1.3%,0.2%
COc1cccc(/C=C2\Sc3ccc(C(=O)NCc4cccnc4)cc3N(C)C2=O)c1,-8.5,-5.1%,3.0,-17.0,1.1%,-1.2%
CC[n+]1ccc(/C=C/c2c[nH]c3ccccc23)cc1,-1.6,15.4%,63.7*,10.4,4.1%,?
OCCN1CCN(CCCN2c3ccccc3Sc3ccc(C(F)(F)F)cc32)CC1,.,-7.8%,37.9*,-106.3*,-1.9%,-19.2%
Cc1cc(C)nc(SCC(=O)OCC(=O)Nc2nc3ccccc3s2)n1,0.5,4.8%,31.3*,-5.7,-2.3%,4.0%
CSc1nnc(N2C(=O)C(O)=C(C(=O)c3ccco3)C2c2ccc(F)cc2)s1 (configuration not stated),4.2,19.7%,128.0*,8.5,6.6%,3.6%
COc1ccc(/C=C2\CCCc3c2nc2ccccc2c3C(=O)OCC(=O)c2c(N)n(C)c(=O)n(C)c2=O)cc1,-1.2,-1.2%,-0.7,-39.6*,0.8%,-1.8%
CCCn1c(=O)c2sccc2n2c(CCCC(=O)Nc3ccc(Oc4ccc(Cl)cc4)cc3)nnc12,1.2,.,1.7,-9.3,.,.
Cc1ccc2c(c1)N(C(=O)CCC(=O)NCCCN1CCN(C)CC1)CCO2,-8.7,11.0%,0.6,-2.0,.,1.6%
CN1CCN(C2=Cc3ccc(Cl)cc3Sc3ccc(F)cc32)CC1,-27.7,-12.5%,9.0,-91.1*,0.5%,4.0%
CCOC(=O)c1cccc(NC(=O)[C@H](CSCc2ccccc2)N2Cc3ccccc3C2=O)c1,-3.9,.,7.4,8.0,.,.
CCOc1ccc(N(C(=O)CC(C)C)S(=O)(=O)c2ccc3c(c2)oc(=O)n3C)cc1,-1.6,.,11.0,5.9,.,.
Cc1ccc(C(=O)N2CCN3C(=O)c4ccccc4C23c2ccccc2)cc1 (configuration not stated),-3.0,14.7%,2.3,-37.9*,1.7%,3.4%
